Measured values reported in article PMC8384837, “Expanding the binding specificity for RNA recognition by a PUF domain”.
Positions count from the first letter of the chain named.

Key:
Test in all cases: yeast three-hybrid, YBZ-1, SC-Leu-His + 0.5 mM 3-AT, 4 days
Conditions in all cases: tags: N-Gal4 AD-HA kept; label: inside an RPR1-promoter hybrid RNA with tandem MS2 sites; ssRNA
[1] = target: PUM1 PUF domain R1-KAR (Homo sapiens, UniProt Q14671 828-1176, S863K;R864A;Q867R)
Outline: (§1)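 The interaction score is the log change in variant frequency from input to selection. Scores were computed in log2 with a pseudocount of 1 for absent variants, using Illumina sequencing of PCR-amplified repeat regions. The input came from four days on SC-Leu and the selection from four days on SC-Leu-His + 0.5 mM 3-AT. The cells were strain YBZ-1 (LexA–MS2 coat fusion, HIS3 reporter) co-expressing Pumilio-1 PUF domain libraries and matching RNA elements from a centromeric plasmid.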

[2] = target: PUM1 PUF domain R4-ACC (Homo sapiens, UniProt Q14671 828-1176, N971A;H972C;Q975C)
Outline: as §1

[3] = target: T1, PUM1 PUF domain R6-TFT (Homo sapiens, UniProt Q14671 828-1176, N1043T;Y1044F;Q1047T)
T1 sequence: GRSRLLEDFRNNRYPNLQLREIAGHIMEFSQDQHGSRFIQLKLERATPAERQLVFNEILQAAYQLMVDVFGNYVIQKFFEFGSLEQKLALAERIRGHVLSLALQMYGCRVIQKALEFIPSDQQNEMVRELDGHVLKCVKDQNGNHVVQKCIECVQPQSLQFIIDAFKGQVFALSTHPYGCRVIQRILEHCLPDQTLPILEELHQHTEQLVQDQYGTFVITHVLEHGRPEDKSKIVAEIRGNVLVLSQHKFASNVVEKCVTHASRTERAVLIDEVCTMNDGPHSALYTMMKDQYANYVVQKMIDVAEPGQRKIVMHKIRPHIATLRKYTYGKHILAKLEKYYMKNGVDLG
Outline: as §1

[4] = target: PUM1 PUF domain R5-FFV (Homo sapiens, UniProt Q14671 828-1176, C1007F;R1008F;Q1011V)
Outline: as §1

[5] = target: PUM1 PUF domain R5-RYK (Homo sapiens, UniProt Q14671 828-1176, C1007R;R1008Y;Q1011K)
Outline: as §1

[6] = target: PUM1 PUF domain R4-TNG (Homo sapiens, UniProt Q14671 828-1176, N971T;H972N;Q975G)
Outline: as §1

[7] = target: PUM1 PUF domain R4-HRV (Homo sapiens, UniProt Q14671 828-1176, N971H;H972R;Q975V)
Outline: as §1

[8] = target: PUM1 PUF domain R4-LHS (Homo sapiens, UniProt Q14671 828-1176, N971L;Q975S)
Outline: as §1

[9] = target: PUM1 PUF domain R2-VFV (Homo sapiens, UniProt Q14671 828-1176, N899V;Y900F;Q903V)
Outline: as §1

[10] = target: PUM1 PUF domain R5-NRR (Homo sapiens, UniProt Q14671 828-1176, C1007N;Q1011R)
Outline: as §1

[11] = target: PUM1 PUF domain R5-KGW (Homo sapiens, UniProt Q14671 828-1176, C1007K;R1008G;Q1011W)
Outline: as §1

[12] = target: PUM1 PUF domain R8-CYP (Homo sapiens, UniProt Q14671 828-1176, N1122C;Q1126P)
Outline: as §1

[13] = target: PUM1 PUF domain R8-MYW (Homo sapiens, UniProt Q14671 828-1176, N1122M;Q1126W)
Outline: as §1

[14] = target: PUM1 PUF domain R1-RMQ (Homo sapiens, UniProt Q14671 828-1176, S863R;R864M)
Outline: as §1

[15] = target: T2, PUM1 PUF domain R6-TWV (Homo sapiens, UniProt Q14671 828-1176, N1043T;Y1044W;Q1047V)
T2 sequence: T1 sequence with F217W, T220V
Outline: as §1

[16] = target: PUM1 PUF domain R5-SLH (Homo sapiens, UniProt Q14671 828-1176, C1007S;R1008L;Q1011H)
Outline: as §1

[17] = target: PUM1 PUF domain R3-ERS (Homo sapiens, UniProt Q14671 828-1176, C935E;Q939S)
Outline: as §1

Q: With “GGCUAGAACUAGUGGAUCCCCCGGCGCCCGGCGGCUCGAGCCCGGGUAAGUGUAAAUAGUCUGCAUGCCGCCGGGCGCCAUGCCUGCAGGUCGACUCUAGAAAACAUG” as the sequence, how does the binding signal [1] read?
A: 2.23 log2 enrichment (interaction score)

Q: What about the binding signal [2] of the same sequence?
A: 2.56 log2 enrichment (interaction score)

Q: What about the binding signal [3] of the same sequence?
A: 3.71 log2 enrichment (interaction score)

Q: What about the binding signal [4] of the same sequence?
A: 2.23 log2 enrichment (interaction score)

Q: What about the binding signal [5] of the same sequence?
A: 3.8 log2 enrichment (interaction score)

Q: With “GGCUAGAACUAGUGGAUCCCCCGGCGCCCGGCGGCUCGAGCCCGGGUAAGUGUAAAUUGUCUGCAUGCCGCCGGGCGCCAUGCCUGCAGGUCGACUCUAGAAAACAUG” as the sequence, how does the binding signal [1] read?
A: 6.7 log2 enrichment (interaction score)

Q: Which results are given for “GGCUAGAACUAGUGGAUCCCCCGGCGCCCGGCGGCUCGAGCCCGGGUAAGUGUACAUAGUCUGCAUGCCGCCGGGCGCCAUGCCUGCAGGUCGACUCUAGAAAACAUG”?
A: binding signal [6]: 0.22 log2 enrichment (interaction score); binding signal [7]: 1.98 log2 enrichment (interaction score)

Q: “GGCUAGAACUAGUGGAUCCCCCGGCGCCCGGCGGCUCGAGCCCGGGUAAGUGUAUAUAGUCUGCAUGCCGCCGGGCGCCAUGCCUGCAGGUCGACUCUAGAAAACAUG” was tested. Which binding signal [6] did it give?
A: 2.66 log2 enrichment (interaction score)

Q: And the binding signal [7]?
A: 2.89 log2 enrichment (interaction score)

Q: And the binding signal [8]?
A: 3.86 log2 enrichment (interaction score)

Q: “GGCUAGAACUAGUGGAUCCCCCGGCGCCCGGCGGCUCGAGCCCGGGUAAGUGUAAAAAGUCUGCAUGCCGCCGGGCGCCAUGCCUGCAGGUCGACUCUAGAAAACAUG” was tested. Which binding signal [9] did it give?
A: 5.17 log2 enrichment (interaction score)

Q: How did the binding signal [10] turn out when “GGCUAGAACUAGUGGAUCCCCCGGCGCCCGGCGGCUCGAGCCCGGGUAAGUGUCAAUAGUCUGCAUGCCGCCGGGCGCCAUGCCUGCAGGUCGACUCUAGAAAACAUG” was run?
A: 6.16 log2 enrichment (interaction score)

Q: And the binding signal [11]?
A: 3.14 log2 enrichment (interaction score)

Q: And the binding signal [5]?
A: 4.4 log2 enrichment (interaction score)

Q: What does the source list for “GGCUAGAACUAGUGGAUCCCCCGGCGCCCGGCGGCUCGAGCCCGGGUAAGCGUAAAUAGUCUGCAUGCCGCCGGGCGCCAUGCCUGCAGGUCGACUCUAGAAAACAUG”?
A: binding signal [12]: 4.27 log2 enrichment (interaction score); binding signal [13]: 2.44 log2 enrichment (interaction score)

Q: Which binding signal [14] does the source give for “GGCUAGAACUAGUGGAUCCCCCGGCGCCCGGCGGCUCGAGCCCGGGUAAGUGUAAAUCGUCUGCAUGCCGCCGGGCGCCAUGCCUGCAGGUCGACUCUAGAAAACAUG” here?
A: 5.34 log2 enrichment (interaction score)

Q: “GGCUAGAACUAGUGGAUCCCCCGGCGCCCGGCGGCUCGAGCCCGGGUAAGUGAAAAUAGUCUGCAUGCCGCCGGGCGCCAUGCCUGCAGGUCGACUCUAGAAAACAUG” was tested. Which binding signal [15] did it give?
A: 2.6 log2 enrichment (interaction score)

Q: “GGCUAGAACUAGUGGAUCCCCCGGCGCCCGGCGGCUCGAGCCCGGGUAAGUGUGAAUAGUCUGCAUGCCGCCGGGCGCCAUGCCUGCAGGUCGACUCUAGAAAACAUG” was tested. Which binding signal [16] did it give?
A: 3.2 log2 enrichment (interaction score)

Q: For “GGCUAGAACUAGUGGAUCCCCCGGCGCCCGGCGGCUCGAGCCCGGGUAAGUGUAAGUAGUCUGCAUGCCGCCGGGCGCCAUGCCUGCAGGUCGACUCUAGAAAACAUG”, which binding signal [17] is on record?
A: 2.54 log2 enrichment (interaction score)
